EBV LMP1 NFkB – EBV LMP1-driven NF-kappaB luciferase reporter inhibitors, primary screen, cell-based, luminescence, single point | inhibition, % at 12.5 µM | LMP1-induced NF-kappaB luciferase reporter cells | 0.69% of 350,000 active; in the data active = inhibition above about 41%;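 note: 0% = neutral control wells and 100% = reference inhibitor control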
TWEAK-Fn14 inh – inhibitors of TWEAK-Fn14 signaling, primary screen, luciferase reporter cells, uHTS | TWEAK-stimulated Fn14 reporter cells, luciferase luminescence, 8 h | inhibition, % at 10 µM | 2% of 360,000 active | AID 1159606, 2016; in the data active = inhibition above about 50%
Peg3 prom inh – Peg3 promoter-driven luciferase inhibitors, primary screen, cell-based, HeLa, luciferase luminescence. HeLa PEG-Prom luciferase reporter, overnight. inhibition, % at 20 µM. 1.7% of 360,000 active;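 active = inhibition of at least 50% at 20 µM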
TRPM1 prom inh – inhibitors of MITF-dependent TRPM1 promoter reporter, primary screen, cell-based, SK-MEL-5, single point, luciferase; 0.83% of 330,000 active; SK-MEL-5 TRPM1 promoter luciferase, 24 h; inhibition, % at 12.5 µM;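 active = mean inhibition across replicates of 60% or more, whatever share of single replicates reaches that level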
Shn3 inh set2 – reduction of Shn3 3'UTR firefly luciferase signal, primary screen, Schnurri-3 inhibitor project, cell-based, Clone20 osteoblasts, set 2 | Clone20 osteoblast Shn3 3'UTR firefly luciferase, 24 h | inhibition, % at 12.5 µM | 0.52% of 360,000 active;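 active = mean inhibition of at least 75% with every replicate also reaching 75%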;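 note: 0% = median of neutral control wells and 100% = pilot-screen positive control compound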
TROY signal inh – inhibitors of TROY-driven NF-kB signaling, primary screen, Q293 LMP1-TROYcd cells, NF-kB luciferase, uHTS; 0.98% of 360,000 active; inhibition, % at 10 µM; Q293 LMP1-TROYcd NF-kB luciferase reporter, 4 h;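 active = compounds whose plate-normalised and pattern-corrected inhibition of the luciferase reporter signal at the single screening dose is 50% or more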
Starred values were filed as active, the others as inactive; ? = inconclusive; · = no result shown. Hits are enriched below; roughly 4.1% of the tested compounds scored in any of these assays.

SMILES	EBV LMP1 NFkB	TWEAK-Fn14 inh	Peg3 prom inh	TRPM1 prom inh	Shn3 inh set2	TROY signal inh
O=C(Nc1nnc(CC2=CCCCC2)s1)c1cccs1	-14.4	-23.6	-137.4	-34.5	-51.6	-31.5
Clc1ccc2c(NCCNC3CCCCC3)ccnc2c1	1.8	-59.1	83.6*	94.9*	44.7	-16.9
CC1=C(C(=O)N2CCCCCC2)CC(CC(=O)NC2CCCCC2)C(=O)N1Cc1ccc(C(C)(C)C)cc1 (stereo not drawn)	·	-20.1	11.5	·	-18.9	-3.7
C#Cc1ccc(CN2CCN(CCCc3ccccc3)C(CCO)C2)cc1 (stereo not drawn)	5.2	3.9	-1.6	2.0	11.7	-0.3
Cc1ccc(Nc2nc(NCCO)c3ccccc3n2)cc1C	-0.6	-0.9	53.9*	-12.7	45.3	5.8
COc1ccc2nc(Nc3sc4c(c3C(N)=O)CCCC4)sc2c1	-34.4	42.1	-127.7	-50.1	-67.7	57.8*
C=CC(=O)N1C/C(=C/c2ccc(Cl)cc2)C(=O)/C(=C\c2ccc(Cl)cc2)C1	86.3*	107.2*	103.4*	98.3*	97.3*	84.6*
Cc1ccccc1-n1c(SCc2cc(=O)n3ccccc3n2)nc2[nH]ncc2c1=O	13.1	60.2*	2.5	7.3	12.9	·
NC(=S)N/N=C/c1c[nH]c2ccc(OCc3ccccc3)cc12	9.4	26.9	-23.3	·	16.1	10.7
O=C(NCc1ccc(F)cc1)C(c1ccccc1)c1ccccc1	2.5	54.3*	11.5	2.6	15.1	1.0
Cc1nn(-c2ccc(Cl)cc2)c(Cl)c1/C=C(\C#N)C(N)=O	-17.2	8.1	15.5	18.0	-16.0	-3.9
CCCC(c1nnnn1Cc1ccc(OC)cc1)N1CCN(c2ccccc2)CC1 (stereo not drawn)	2.9	-6.7	21.6	-4.2	89.2*	12.2
O=C(COC(=O)c1cc([N+](=O)[O-])ccc1N1CCOCC1)Nc1ccc(Cl)cc1	13.5	0.3	31.1	1.5	15.6	7.1
C=CCN(Cc1ccc(Cl)s1)C(=O)c1ccc(F)c(S(=O)(=O)N2CCOCC2)c1	9.7	8.2	10.7	6.4	56.4	18.9
Cc1c(C(=O)N2CCN(c3ccccc3)CC2)sc2ncnc(N3CCN(c4ccccn4)CC3)c12	14.2	44.8	56.1*	27.5	14.6	32.6
COc1cc(OC)c2c(-c3cccc(-c4ccc(C#N)cc4)c3)cc(=O)oc2c1	17.4	13.3	8.4	29.3	10.2	11.7
CCc1ccc(-c2nc(CS(=O)CC(=O)NCc3ccccc3)c(C)o2)cc1 (stereo not drawn)	15.7	57.4*	52.6*	32.3	16.3	20.6
COc1ccc(-c2cc(C(F)(F)F)c(C#N)c(SCC(=O)O)n2)cc1	0.8	-22.3	26.6	14.8	-8.3	2.7
Cn1c(=O)[nH]c(=O)c2c1nc(SCCCO)n2CCCc1ccccc1	2.3	-14.1	6.0	-19.5	-0.6	-7.9
COc1ccc(-c2cc(=Nc3ccc(C(=O)O)cc3)c3cc(C)ccc3o2)cc1	-15.4	71.8*	-356.9	-59.6	-28.0	-17.5
CC/C=C\[C@H](O)[C@H](O)C1=C(C)C(=O)[C@]2(O1)C(=O)N[C@@](OC)(C(=O)c1ccccc1)C2O (stereo partly drawn)	-0.1	68.9*	10.4	-2.2	4.3	45.7
CCOc1ccc(-c2ccc(SCC(=O)NC3CCCCC3)nn2)cc1	-6.2	-28.8	-246.9	-89.6	-48.6	-23.9
O=C(N/N=C/c1cccc2cccnc12)c1ccccc1O	5.1	-23.4	40.6	68.6*	91.8*	-15.5
Cc1ccc(C)c(NC(=O)CN(C)C(=O)c2cccc(S(=O)(=O)N3CCN(Cc4ccccc4)CC3)c2)c1	14.7	20.0	20.5	11.2	86.9*	11.7
O=C(NNc1ccccn1)C(c1ccccc1)c1ccccc1	-3.3	1.2	0.5	3.3	-5.3	-10.6
SMILES	EBV LMP1 NFkB	TWEAK-Fn14 inh	Peg3 prom inh	TRPM1 prom inh	Shn3 inh set2	TROY signal inh
O=C(Nc1ccc(-c2nc3ccccc3o2)c(O)c1)c1cc(-n2cnnc2)ccc1Cl	-18.2	66.2*	-30.2	35.3	35.0	38.3
Nc1nc(Nc2ccccc2)nc2ccccc12	-11.7	40.0	-202.5	-33.5	-44.3	-13.1
Cc1cccc(OCCCN2CCCCCC2)c1	4.2	7.6	11.3	0.6	-6.7	-2.3
O=C(N/N=C/c1ccc([N+](=O)[O-])o1)c1cc(-c2cccc(Br)c2)nc2ccccc12	-17.3	-22.1	-64.8	59.2	5.2	-16.7
OC(c1cc(-c2cccc(Cl)c2)nc2ccccc12)C1CCCCN1 (stereo not drawn)	-36.8	-1.3	103.9*	98.5*	90.0*	-18.7
COc1cc(NC(=O)NCc2ccco2)ccc1-c1ccc(NC(=O)NCc2ccco2)cc1OC	0.9	-130.5	25.8	?	82.7*	20.8
CCN(CC)S(=O)(=O)c1ccc(OC(C)C)c(NC(=O)c2c3c(nc4ccccc24)CCN(Cc2ccccc2)C3)c1	16.1	26.0	54.6*	16.8	35.6	7.2
COc1ccc(C(=O)N=C2CCC(C#N)=C3c4cc(OC)c(OC)cc4CCN23)cc1	7.8	-22.8	51.1*	15.7	9.5	6.1
O=C(N/N=C/c1ccc2ncccc2c1)c1ccco1	47.7*	69.8*	3.5	-3.3	-1.2	50.9*
COc1cccc(/C=C2\SC(=S)N(CCCC(=O)N3CCCCC3CCO)C2=O)c1 (stereo not drawn)	3.8	32.0	63.9*	29.0	12.2	10.1
CN1CCN(C(=O)c2ccc(-c3cccs3)s2)CC1	1.0	2.4	-206.7	-94.3	-72.8	-37.5
CCOC(=O)c1ccc(N2C(=O)CC(Sc3nc(C)cc(C)n3)C2=O)cc1 (stereo not drawn)	-3.9	-14.7	10.5	2.5	11.0	22.0
C=CCNc1nnc(SC2CC(=O)N(c3ccc(OCCC)cc3)C2=O)s1 (stereo not drawn)	-1.6	13.9	104.3*	-9.0	5.0	-1.1
O=C(CSc1nnc(Nc2ccccc2)s1)NC1CCS(=O)(=O)C1 (stereo not drawn)	4.7	4.1	-18.6	0.1	89.9*	-7.7
O=C(CSc1ncccc1-c1nc2ccccc2[nH]1)NC1CC1	9.0	52.8*	-2.3	-4.9	1.1	55.3*
C[C@H](NC(=O)[C@H]1N2C(=O)c3ccccc3C2SC1(C)C)C(=O)NCC1CCCO1 (stereo partly drawn)	-1.2	-2.3	0.2	10.0	4.7	-11.3
O=C(c1cc(COc2ccc3c(c2)CCCC3)on1)N1CCCC1	73.1*	-13.3	-372.6	-112.9	-40.5	-75.5
Cc1ccc(Cn2ncc3c(N4CCN(c5ccc(C)cc5)CC4)ncnc32)cc1	31.1	60.7*	16.6	27.4	44.4	31.4
COc1ccccc1C(=O)NCC(=O)NCCC(c1ccccc1)c1ccccc1	-2.3	19.5	42.4	6.8	0.9	6.2

Assay outcomes deposited in PubChem by several laboratories.
